HP1b binding inh – HTS for Inhibitors of HP1-beta Chromodomain Interactions with Methylated Histone Tails | Chromobox protein homolog 1 (Homo sapiens), P83916 | AID 540317, 2011 | AlphaScreen HP1-beta / biotin-H3K9me3 peptide binding | 390,000 compounds, 0.56% hits | Potency, µM (doses to about 114 µM), for inactives: at the top dose activity change, negative = inhibition, hits mostly inhibitors; further: potency means the concentration at half of the fitted maximal effect; nearly all actives have a fitted effect of over 70% in size
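AlphaScreen: HP1-beta (50 nM) preformed 30 min with biotin-H3(1-18)K9me3 peptide (50 nM) in PBS pH 7.4, 0.01% Tween-20. Compound added for 30 min at RT, then streptavidin donor/nickel chelate acceptor beads (10 ug/mL) for 30 min.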
JMJD2A Tudor – qHTS Assay for Inhibitors of JMJD2A-Tudor Domain; AlphaScreen JMJD2A-Tudor / H3K4me3 peptide binding; 390,000 compounds, 4.4% hits; Potency, µM (titrated, usually from 114 µM), inactives show at the top dose activity change, negative = inhibition, hits mostly inhibitors; further: potency means the concentration at half of the fitted maximal effect; on the % scale 0 is the no-effect control and ±100 the full control effect; nearly all actives have a fitted effect of over 50% in size
Six1-Eya2 blk – qHTS Assay for Inhibitors of the Six1/Eya2 Interaction; activity change, % (concentration not given with the values); Homeobox protein SIX1 (Homo sapiens) + Protein phosphatase EYA2 (Homo sapiens), …; AID 651725, 2012; AlphaScreen GST-Six1/His-Eya2 binding, biochemical; hits give low values; 360,000 compounds, 0.56% hits; in the data active means activity change below about -65%; inconclusive means mostly about -30% to -63%; further: on the % scale 0 is the no-effect control and ±100 the full control effect
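GST-Six1 + His-Eya2 (5X stock: 250/500 nM); Tris pH 8.0, 300 mM NaCl, 0.05% BSA, 0.02% Tween 20; GSH donor/Ni acceptor beads; 1 h 37 °C dark; AlphaScreen readout.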
BAZ2B block – qHTS Assay for Inhibitors of BAZ2B; Potency, µM (top dose mostly 114 µM), for inactives: at the highest dose activity change, negative = inhibition, actives largely listed as inhibitors; AlphaScreen BAZ2B-H3K14Ac peptide displacement; AID 504333, 2011; 360,000 compounds, 4.4% hits; Bromodomain adjacent to zinc finger domain protein 2B (Homo sapiens), Q9UIF8; further: potency means the concentration at half of the fitted maximal effect; on the % scale 0 is the no-effect control and ±100 the full control effect; nearly all actives have a fitted effect of over 60% in size
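Multi-concentration screen (max 110 uM) measuring displacement of acetylated histone H3 peptide from BAZ2B by AlphaScreen, using 50 nM protein, 50 nM peptide and 10 ug/mL streptavidin donor plus Ni-chelate acceptor beads.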
G9a inh – qHTS Assay for Inhibitors of Histone Lysine Methyltransferase G9a; G9a H3K9 monomethylation, AlphaScreen, 2 h; Potency, µM (titrated, usually from 102 µM), inactives show top-dose activity, negative = inhibition, usual class: inhibitors; Histone-lysine N-methyltransferase EHMT2 (Homo sapiens), Q96KQ7; 350,000 compounds, 8.8% hits; further: potency means the concentration at half of the fitted maximal effect; on the % scale 0 is the no-effect control and ±100 the full control effect; nearly all actives have a fitted effect of over 75% in size
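Chemiluminescent proximity detection of H3K9 monomethylation, read after 10 min bead incubation in the dark. Reaction: 20 nM G9a, 500 nM biotin-H3K9 peptide, 20 uM SAM cofactor, 2 h, room temperature, following 15 min enzyme-compound preincubation.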
CtBP-E1A blk – qHTS Assay for Inhibitors of the CtBP/E1A Interaction; CtBP / adenovirus E1A interaction (AlphaScreen); AlphaScreen GST-E1A/His-CtBP binding, 1536-well; hits give low values; activity change, % (concentration not given with the values); 340,000 compounds, 0.49% hits; AID 651724, 2012; in the data active means activity change below about -65%; inconclusive means mostly about -30% to -63%; further: on the % scale 0 is the no-effect control and ±100 the full control effect
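Protein mix (5X: 125 nM each GST-E1A, His-CtBP) was incubated with pinned compound 2 h at 37 deg C in dark, in 50 mM Tris pH 8.0 buffer with 300 mM NaCl. Glutathione donor and nickel acceptor beads followed; AlphaScreen signal read after 1 h.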
Numbers without * were called inactive; ? = inconclusive; nt = no result given; ! = a repeat was not active; [ ] = another dose, or the depositor's remark. An excerpt weighted towards active compounds, which were near 10% of everything screened. Unless noted, the call rests on the fitted dose curve; in most records, active means well fitted inhibition curve with a large enough effect; inconclusive means small, poorly fitted or top-dose-only effect; inactive means no such curve, though single readings can be large or run the other way.

SMILES | HP1b binding inh | JMJD2A Tudor | Six1-Eya2 blk | BAZ2B block | G9a inh | CtBP-E1A blk
Cc1cc2c(s1)c1cnn(Cc3cc(C(F)(F)F)ccc3F)c(=O)c1n2C | nt | -29% | nt | nt | nt | nt
CC(=O)c1ccccc1OCCCCN1CCCCC1 | ? | 25µM* | 5 | ? | 25µM* | 4
CCn1nc(C)cc1C(=O)N1CCCC(Nc2ccc(C(C)C)cc2)C1 (configuration not stated) | -5% | -35% | 0 | ? | 50µM* | -3
CCOc1ccc(N2C(=O)CC(/C=C3/N(C)c4ccccc4C3(C)C)C2=O)cc1 (configuration not stated) | 8% | ? | -15 | ? | 14µM* | 8
C=CCOc1cccc(C2C(C(=O)c3ccco3)=C(O)C(=O)N2Cc2cccnc2)c1 (configuration not stated) | 33% | -30% | -28 | 9% | 32µM* | 0
O=C(Nc1ccc[n+](CC(=O)c2cccc3ccccc23)c1)c1ccccc1 | 5% | -29% | -5 | 14% | 40µM* | -6
COc1ccc(-c2cn3c(C)c(C(=O)Nc4cccc(C)n4)sc3n2)cc1 | 4% | -21% | -17 | -9% | 10µM* | -3
Cc1noc(C)c1NC(=O)N(C)C[C@@H]1Oc2c(NC(=O)NC(C)C)cccc2C(=O)N([C@@H](C)CO)C[C@@H]1C | 54% | -7% | 2 | nt | nt | 5
Cc1ccc2nc(NNC(=O)c3ccc4c(c3)OCCO4)sc2c1 | 34% | ? | 1 | ? | 11µM* | -17
Cc1ccc(N2CC(C(=O)Nc3cccc(S(=O)(=O)N4CCOCC4)c3)CC2=O)cc1 (configuration not stated) | nt | nt | -8 | nt | nt | 6
CCOc1ccc(-c2noc(CCC(=O)NCCc3ccccc3)n2)cc1OC | 15% | -3% | 7 | -5% | 2% | -65*
COc1cccc2c1cc1c(=O)n(CC(=O)N3CCN(c4cccc(C)c4)C(C)C3)nc(C)n12 (configuration not stated) | 79% | -15% | nt | 21% | 22%[59 µM] | nt
COc1ccc(CNC(=O)c2ccc3c(c2)nc2n3CCC(C)C2)c(OC)c1 (configuration not stated) | 12%[57 µM] | -19% | nt | -4% | -3%[59 µM] | nt
CCc1ccc(OCCCSc2nc(-c3ccc(C(C)(C)C)cc3)nc3cc(=O)[nH]n23)cc1 | -25% | 25µM* | nt | 50µM* | 12%[59 µM] | nt
CC[C@H](C)C(=O)O[C@H]1C[C@@H](C)C=C2C=C[C@H](C)[C@H](CC[C@@H]3C[C@@H](O)CC(=O)O3)[C@H]21 | 11% | -16% | -1 | -22% | 16µM*! | 5
O=C(NC1CCCC1)C(C1CC1)n1c(-c2ccncc2)nc2ccccc21 (configuration not stated) | nt | nt | 0 | nt | nt | 1
O=C(NC(=S)NNC(=O)c1ccco1)c1ccc(Br)cc1 | 6% | 2% | -9 | -3%[57.1 µM] | 22µM* | nt
C#CCOCCOCCOCCNc1nc(N2CCN(C(=O)[C@H](CCCCN)n3cc([C@@H](N)CC(C)C)nn3)CC2)nc(N2CCN(C(=O)[C@H](CCCCN)n3cc([C@@H](N)CC(C)C)nn3)CC2)n1 | 26% | -35% | -2 | ? | ? | -13
O=C(O)COc1ccccc1C(Nc1cccnc1)c1cc(Cl)c2cccnc2c1O (configuration not stated) | ? | 22µM* | -67* | 20µM* | 2.8µM* | -91*
O=C1c2[nH]nc(-c3ccccc3O)c2C(c2ccc(Cl)cc2)N1CCc1ccccc1 (configuration not stated) | 56% | -4% | nt | -5% | 9%[59 µM] | nt
Cc1cccc(C)c1OCc1nnc(SCC(=O)Nc2nccs2)o1 | 44% | -25% | -85* | ? | -8% | -91*
CN(C)c1ccc(C=c2c3ccccc3n3c2c2ccccc2[n+]3C)cc1 | 13µM* | 16µM* | -9 | nt | nt | 12
Cc1ccc(C)c(/C(O)=C2\C(=O)C(=O)N(CCCN3CCOCC3)C2c2cccnc2)c1 (configuration not stated) | 39% | -7% | 5 | 11% | ? | 15
Nc1n[nH]c(-c2ccc(F)cc2)n1 | 19% | ? | 1 | ? | 45µM* | 4
COc1cccc(-c2ccc3c(N)c(C(=O)Nc4ccccc4C)sc3n2)c1 | 114% | 43% | nt | 55% | -25%[59 µM] | nt

Compound activity as filed in PubChem BioAssay.
